AmpC detergent – qHTS Inhibitors of AmpC Beta-Lactamase (assay with detergent). Potency, µM (highest dose often 114 µM), usual class: inhibitors. P00811. AID 485294, 2010. AmpC hydrolysis of nitrocefin, absorbance 480 nm, 0.01% Triton. 370,000 compounds, 0.041% hits; further: nearly all actives have a fitted effect of over 25% in size
Target sequence (P00811 whole entry, looked up): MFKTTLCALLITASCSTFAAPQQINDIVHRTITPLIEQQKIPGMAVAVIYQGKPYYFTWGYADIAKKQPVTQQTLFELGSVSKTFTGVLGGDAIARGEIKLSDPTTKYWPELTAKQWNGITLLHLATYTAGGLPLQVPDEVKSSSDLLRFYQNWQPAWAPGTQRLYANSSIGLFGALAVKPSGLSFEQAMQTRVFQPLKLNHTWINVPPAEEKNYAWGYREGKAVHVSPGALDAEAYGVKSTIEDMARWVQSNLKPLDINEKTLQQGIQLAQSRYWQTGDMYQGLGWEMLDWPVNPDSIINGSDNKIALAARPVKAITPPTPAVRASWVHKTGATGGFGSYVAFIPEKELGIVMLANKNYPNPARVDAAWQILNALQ
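20 mM phosphate pH 7.0 + 0.01% (detergent screen) or 0.0001% Triton X-100; 5.3 nM AmpC reagent; cpd preinc 15 min RT; nitrocefin (800 uM stock) to start; A480 q20 s × 4 min; Activity was normalised to no-enzyme and no-compound control wells.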
AMA1 RON2 block – qHTS for Inhibitors of AMA1-RON; Towards Development of Antimalarial Drug Lead: Primary Screen; AlphaScreen AMA1-biotinylated RON2 peptide binding; Potency, µM (top dose mostly 58.2 µM), usual class: inhibitors; 360,000 compounds, 0.2% hits; AID 720542, 2013; further: nearly all actives have a fitted effect of over 45% in size
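AMA1 (3D7) with his tag at 25 nM final met compounds first, then biotinylated RON2 peptide at 25 nM; detection used donor plus acceptor beads, 10 µg/mL apiece, read by AlphaScreen after 30 min at room temperature.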
HCV inhibitor – qHTS Assay for Inhibitors of Hepatitis C Virus (HCV); Huh7.5.1 HCVcc-Cre infection, luciferase reporter, 44 h; Potency, µM (highest dose often 41.8 µM), actives largely listed as inhibitors; 340,000 compounds, 3.4% hits
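A cell-based infection assay in which seeded cells (1,000 per well) receive test compound after 4 h, are inoculated with HCVcc-Cre at approximately 0.5 moi, and are incubated 44 h before luminescence detection.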
Pf growth 48h – Primary qHTS for delayed death inhibitors of the malarial parasite plastid, 48 hour incubation. P. falciparum luciferase growth in erythrocytes, 48 h. Potency, µM (highest dose often 28.7 µM), most hits filed as inhibitors. 310,000 compounds, 5.9% hits. AID 504832, 2011
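Firefly luciferase activity from engineered P. falciparum reports growth; inhibitors lower the luminescent signal. Cultures contained 2% hematocrit erythrocytes at 0.1% final parasitemia.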
AmpC inh no detg – qHTS Inhibitors of AmpC Beta-Lactamase (assay without detergent); AmpC nitrocefin hydrolysis, absorbance 480 nm, 0.0001% Triton; Potency, µM (doses to about 57.1 µM), actives largely listed as inhibitors; 330,000 compounds, 0.52% hits; further: nearly all actives have a fitted effect of over 20% in size
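AmpC (5.3 nM in the dispensed reagent) in 20 mM phosphate pH 7.0 with 0.01% (detergent screen) or 0.0001% Triton X-100 was preincubated with compounds for 15 min at room temperature. Nitrocefin was then added from an 800 uM solution, and hydrolysis was followed at 480 nm.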
Pf growth 96h – Primary qHTS for delayed death inhibitors of the malarial parasite plastid, 96 hour incubation; P. falciparum luciferase reporter growth, 96 h; Potency, µM (top dose mostly 28.7 µM), usual class: inhibitors; 320,000 compounds, 6.9% hits; AID 504834, 2011
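Erythrocytes infected with luciferase-expressing P. falciparum were dispensed at 2% hematocrit and 0.05% parasitemia (final), then incubated with compounds 96 hours at 37 C in 5% CO2. Luminescence after detection reagent addition reported growth.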
A number is an active result; i = inactive; ? = inconclusive; nt = no result given; [ ] = dose if it differs, or a comment. In the library only some 11% were active in any assay of this set; here they are far more common. The call rests on the fitted dose curve; in most records, active means well fitted curve in the direction sought with a large enough effect; inconclusive means small, poorly fitted or top-dose-only effect, or another doubt; inactive means no such curve, though single readings can be large; an effect the other way counts as inactive or inconclusive.

SMILES	AmpC detergent	AMA1 RON2 block	HCV inhibitor	Pf growth 48h	AmpC inh no detg	Pf growth 96h
O=C(Cn1c(SCc2ccccc2F)nc2ccncc21)Nc1ccccc1C(F)(F)F	i	nt	nt	nt	nt	nt
CCO[C@H]1OC(C(=O)N2CCN(Cc3ccc4c(c3)OCO4)CC2)=C[C@@H](C2CCCCC2)[C@@H]1CCCO	i	i	?	?	i	4.15µM
COc1ccc(C2=Nn3c(nnc3-c3ccco3)SC2)cc1OC	i	i	i	?	i	?
COc1ccccc1/C=C/c1nc(S(=O)(=O)c2ccccc2)c(NCCN(C)C)o1	i	i	i	?	i	i
Cn1c(=O)c2cc(C(=O)Nc3cccc(C#N)c3)sc2c2ccccc21	i	nt	nt	nt	nt	nt
CCn1cnc2c1c(=O)n(Cc1cccc(Br)c1)c(=O)n2Cc1ccccc1	i	i	i	?	i	i
Cc1ccc(CN2C3CCCC2CC(NC(=S)NCc2ccccc2)C3)cc1 (centres undefined)	i	i	?	12µM	i	i
CSc1ccc(N=Nc2c(C)[nH]n(C)c2=O)cc1	i	14µM	?	?	i	?
CCOc1ccccc1N1CCN(C2=C(NS(=O)(=O)c3cccs3)C(=O)c3ccccc3C2=O)CC1	?	10µM	?	10.4µM	i	nt
Cc1cccc(CSc2nc3sc(C)c(C)c3c(=O)n2Cc2ccco2)c1	i	i	i	15µM	i	nt
COc1ccccc1OCc1cc(C(=O)N2CCCC(OCc3cccnc3)C2)no1 (centres undefined)	i	i	i	i	i	12µM
COc1cc(-c2nnc3n2N=C(c2ccccc2)CS3)cc(OC)c1OC	i	i	10µM	?	i	?
COc1ccc(C(=O)Nc2ccccc2-c2nc3ccccc3s2)c(OC)c1	i	nt	nt	nt	nt	nt
O=C(NC1CCCN(Cc2ccc(Cl)cc2)C1)c1cccc(N2CCCC2=O)c1 (centres undefined)	i	i	i	i	i	i
Cc1cc(C)cc(NC(=O)C(Sc2ncnc3ccccc23)c2ccccc2)c1 (centres undefined)	i	i	i	11.7µM	i	3.29µM
COc1ccc(OC)c(NC(=O)CS(=O)(=O)Cc2nc(-c3ccc(C)cc3)oc2C)c1	i	nt	nt	nt	nt	nt
Cc1ccc(S(=O)(=O)N2CCc3cc(C(=O)N(C)Cc4ccccc4)ccc32)cc1	i	nt	nt	nt	nt	nt
Cn1nc(C(=O)NCc2ccccc2CN2CCCC2)c2ccccc2c1=O	?	i	?	?	i	15µM
CC(C)Sc1ccc([N+](=O)[O-])cc1C(=O)Nc1ccncc1	i	i	i	?	i	1.2µM
COc1cc(C(=O)NCC2CCCO2)cc(OC)c1OC (centres undefined)	i	i	i	i	i	?
COC(=O)Cc1ccc(NC(=S)N2CCCC(C)C2)cc1 (centres undefined)	i	i	i	i	i	i
CCOc1ccccc1NC(=O)CSc1nc2c(c(=O)[nH]1)CCC2	i	nt	nt	nt	nt	nt
O=C1CCCc2c1[nH]c1c(Br)cccc21	i	i	i	i	i	i
c1ccc(-c2nc(-c3ccccn3)no2)cc1	i	i	i	i	i	i
CN(CC(=O)Nc1cccc(F)c1)CC(=O)N(C)CC(=O)Nc1ccccc1Br	i	i	i	i	i	?
SMILES	AmpC detergent	AMA1 RON2 block	HCV inhibitor	Pf growth 48h	AmpC inh no detg	Pf growth 96h
COc1ccc(C(=O)N/N=C/c2ccccn2)cc1OC	i	i	i	?	i	?
COc1ccccc1C(CNC(=O)c1cccc(NS(=O)(=O)c2ccc(C)c(F)c2)c1)N1CCCC1 (centres undefined)	?	i	?	13µM	i	12µM
O=C(O)c1ccc(S(=O)(=O)NC2CC2)cc1	i	i	i	i	i	i
Cc1ccc(N(Cc2ccco2)C(=O)c2ccc(N3CCCCC3)c([N+](=O)[O-])c2)cc1	i	?	?	i	i	12µM
O=C(NC1CCCCCC1)c1cccc(N2CCCC2=O)c1	i	i	25µM	i	i	i
COc1ccc(CNCC(O)(c2ccccc2)c2ccc(Cl)cc2)cc1 (centres undefined)	i	i	?	2.33µM	i	2.33µM
Cc1nc2ccc(S(=O)(=O)NC(C(=O)N3CCN(c4cccc(Cl)c4)CC3)C(C)C)cc2s1 (centres undefined)	i	nt	nt	nt	nt	nt
COc1cccc(CNC(=O)CCC(=O)N2CC(C)Oc3ccccc32)c1OC (centres undefined)	i	i	i	i	i	5.22µM
CN(C)CCNC(=O)c1sc2nc(-c3ccccc3)cc(C(F)(F)F)c2c1N	i	i	10µM	?	i	i
COc1ccc(NS(=O)(=O)c2cnc(N)nc2)cc1Cl	i	nt	nt	nt	nt	nt
N#Cc1cccc(NC(=O)CSc2ccc3c4c(cccc24)C(=O)c2ccccc2-3)c1	i	i	8.91µM	nt	i	i
CCCC(c1nnnn1Cc1ccco1)N1CCN(C2CCCC2)CC1 (centres undefined)	i	i	i	i	i	12µM
CCCCSCCCNC(=O)CN1C(=O)c2cccnc2Oc2ccc(Cl)cc21	i	nt	nt	nt	nt	nt
N#C/C(=C\c1ccccc1[N+](=O)[O-])c1nc(C2CC2)cs1	?	?	i	i	i	i
COc1ccc(CCNc2ncnc3c2c(-c2ccccc2)cn3-c2ccc(Cl)cc2)cc1OC	i	nt	nt	nt	nt	nt
CC(=O)Nc1ccc(-c2csc(NC(=O)Cc3cccc(F)c3)n2)cc1	i	i	7.94µM	i	i	i
Cc1cc(C)c(C#N)c(SCC(=O)C(C)(C)C)n1	?	i	i	i	i	i
CCC[C@H](CN[C@@H](CNC)[C@H](C)CC)NCCc1cc(C(F)(F)F)cc(C(F)(F)F)c1	i	i	?	4.15µM	i	2.08µM
CCCC(=O)OCCNC(=O)c1cc2ccccc2oc1=O	i	i	i	i	i	nt
O=C(Nc1ccc(Cl)cc1)C1CCC(CNS(=O)(=O)c2ccc(Br)s2)CC1 (centres undefined)	i	nt	nt	nt	nt	nt
CC(=O)c1cccc(NC(=O)CSc2ncc3c(n2)-c2cc(Cl)ccc2N(Cc2ccccc2)S3(=O)=O)c1	i	nt	nt	nt	nt	nt
O=C(CC1(O)C(=O)Nc2cc(Cl)cc(Cl)c21)c1ccncc1 (centres undefined)	i	i	11µM	i	i	i
C=CCNC(=O)Cc1c(OC)ccc2cc(Br)ccc12	i	i	10µM	i	i	i[5.75 µM]
CCC[C@@H](CN[C@@H](CNC)[C@H](C)CC)NCC1CCC(C(C)(C)C)CC1 (some centres undefined)	i	i	7.94µM	?	i	3.29µM
CCC(C(=O)NCc1ccco1)N(C(=O)CNS(=O)(=O)c1ccccc1)C1CCCCC1 (centres undefined)	i	i	i	nt	i	6.6µM
COC(=O)c1ccc(COC(=O)c2cc3ccccc3oc2=O)cc1	i	i	i	i	i	?
COc1cccc(-c2csc(N3CCN(C(=S)Nc4ccc(Cl)cc4)CC3)n2)c1	?	i	12.6µM	?	i	10.4µM
CCCCCn1c(=O)[nH]c2cc(C(=O)NCCN3CCC(C)CC3)ccc2c1=O	i	i	?	i	i	i
